Test results taken from PubChem BioAssay (Tox21).
Results filed as inconclusive are left out. The source made the active and inactive calls. Unless noted, calls follow the shape of the dose curve; as a rule, active = well fitted curve in the direction sought with a large enough effect in the repeat runs; inconclusive = weak or mixed curves; inactive = no such curve, though single readings can be large; an effect the other way counts as inactive or inconclusive.

Experiments:
[1] = qHTS assay to identify small molecule antagonists of the estrogen related receptor (ERR) signaling pathway - cell viability counter screen (AID 1224818); also: series mostly up to about 46 µM
How it was run: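 ERR cells, 2,000 per well, compound added after 6 h and incubated 17.5 h at 37 C. Viability read by CellTiter-Fluor fluorescence after a further 30 min at 37 C.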

[2] = qHTS assay to identify small molecule antagonists of the estrogen related receptor (ERR) signaling pathway (AID 1224819; also: nearly all actives have a fitted effect of over 50% in size; also: potency is read from the fitted curve at half-maximal effect)
How it was run: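 ERR reporter cell line (NTP) plated at 2,000 cells/well, settled 6 h at 37C/5% CO2, then exposed to LOPAC compounds for 18 h at 37C. One-Glo luciferase luminescence read after 30 min at room temperature.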

[3] = qHTS assay to identify small molecule agonists of the estrogen related receptor (ERR) signaling pathway (AID 1224820)
How it was run: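 Quantitative HTS of the LOPAC library used NTP ERR reporter cells treated 18 h at 37 C. Signal is luminescence after One-Glo addition and a 30 min room-temperature incubation.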

[4] = tested on: estrogen-related receptor alpha (ERRalpha) with PGC-1alpha coactivator, human; assay: qHTS assay to identify small molecule antagonists of the estrogen related receptor signaling pathway with the pleiotropic PPARgamma coactivator (PGC) (AID 1224821; calls by dose curve; also: nearly all actives have a fitted effect of over 50% in size; also: potency is read from the fitted curve at half-maximal effect)
How it was run: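 Quantitative HTS for antagonism: PGC/ERR cells received compounds after 6 h attachment and were incubated 18 h at 37 C, with luminescence (One-Glo) as the endpoint.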

[5] = qHTS assay to identify small molecule antagonists of the estrogen related receptor signaling pathway with the pleiotropic PPARgamma coactivator (PGC) cell viability counter screen (AID 1224822; also: series mostly up to about 46 µM)
How it was run: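 PGC/ERR cells rested 6 h, then compound-treated 17.5 h at 37 C. CellTiter-Fluor added for 30 min at 37 C, viability measured by fluorescence intensity.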

[6] = qHTS assay to identify small molecule agonists of the estrogen related receptor signaling pathway with the pleiotropic PPARgamma coactivator (PGC) (AID 1224823)
How it was run: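 Cell-based luciferase assay in the NTP-supplied PGC/ERR line, 2,000 cells/well; 18 h compound exposure at 37 C, luminescence after One-Glo.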

Measured: Potency

C[C@@H]1O[C@H](C[N+](C)(C)C)C[C@H]1O
inactive: [1] | [2] | [3] | [4] | [5] | [6]

CCCn1c(=O)c2[nH]c(C3CCCC3)nc2n(CCCOC(=O)c2ccc(S(=O)(=O)F)cc2)c1=O
inactive: [1] | [2] | [3] | [4] | [5] | [6]

C=CCN1CCC23c4c5ccc(O)c4O[C@H]2C(=O)CC[C@@]3(O)C1C5 (stereo not given in full)
inactive: [1] | [2] | [3] | [4] | [5] | [6]

C[C@@H]1O[C@@H](O[C@H]2C[C@@H](O)[C@]3(CO)[C@@H]4C(CC[C@]3(O)C2)[C@@]2(O)CC[C@H]([C@@H]3COC(=O)C3)[C@@]2(C)C[C@H]4O)[C@H](O)[C@H](O)[C@H]1O (stereo not given in full)
inactive: [1] | [3] | [6]
active: [2] 1.19 µM | [4] 3.48 µM

C[N+](C)(C)CC#CCN1CCCC1=O
inactive: [1] | [2] | [3] | [4] | [5] | [6]

CS(=N)(=O)CC[C@H](N)C(=O)O (stereo not given in full)
inactive: [1] | [2] | [3] | [4] | [5] | [6]
